# Rows were chosen to be rich in hits. Some 8.3% of all compounds tested hit in one or more screens of this group.
# Chronic BCR inh: qHTS Assay to Find Inhibitors of Chronic Active B-Cell Receptor Signaling | Potency, µM (titrated, usually from 46.1 µM), for the others: top-dose activity change, negative = inhibition, actives largely listed as inhibitors | ABC-DLBCL IkBa-CBG/CBR reporter, luminescence ratio, 4 h | AID 493014, 2011 | 0.05% of 340,000 active; active = well fitted inhibition curve with a large enough effect in the signal ratio, with a control signal flat, not every such curve was filed as active; inconclusive = small, poorly fitted or top-dose-only effect, or effect the other way, or a change in a side signal; the % refers to the signal ratio;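 also: potency is read from the fitted curve at half-maximal effect; plate controls were basal doxycycline-induced cells for no effect and cells given 10 µM MG132 for full effect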
#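 TMD8 ABC-DLBCL cells carrying doxycycline-inducible green luciferase fused to IkappaBalpha plus unfused red luciferase were exposed to compounds (up to 46 uM) for 4 hrs at 37C. Activity came from the overlap-corrected green/red luminescence ratio.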
# RORg inh: qHTS for inhibitors of ROR gamma transcriptional activity; Drosophila S2 Gal4-RORgamma UAS-luciferase reporter, 20 h; Nuclear receptor ROR-gamma (Mus musculus), P51450; Potency, µM (highest dose often 53.6 µM), for inactives: top-dose activity change, negative = inhibition, most hits filed as inhibitors; 5.4% of 310,000 active; also: potency is read from the fitted curve at half-maximal effect; % is scaled to controls: 0 for no effect and ±100 for the full control effect; nearly all actives have a fitted effect of over 60% in size
# Target sequence (P51450 whole entry, looked up, the tested form may be a part): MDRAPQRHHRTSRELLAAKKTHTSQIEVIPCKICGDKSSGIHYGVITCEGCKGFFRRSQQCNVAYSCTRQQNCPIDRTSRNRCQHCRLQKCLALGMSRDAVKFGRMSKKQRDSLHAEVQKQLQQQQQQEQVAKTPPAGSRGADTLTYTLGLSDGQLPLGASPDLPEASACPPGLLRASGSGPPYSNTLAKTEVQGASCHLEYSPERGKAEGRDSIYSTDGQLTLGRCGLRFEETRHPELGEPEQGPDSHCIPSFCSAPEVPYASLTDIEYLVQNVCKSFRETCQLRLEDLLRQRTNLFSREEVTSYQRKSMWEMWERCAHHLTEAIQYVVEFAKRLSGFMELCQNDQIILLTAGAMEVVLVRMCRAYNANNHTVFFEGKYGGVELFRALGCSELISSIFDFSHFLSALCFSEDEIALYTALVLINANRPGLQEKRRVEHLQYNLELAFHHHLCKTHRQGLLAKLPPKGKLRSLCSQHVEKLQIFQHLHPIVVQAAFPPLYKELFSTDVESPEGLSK
#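 Drosophila Schneider cells stably carrying a metallothionein-driven Gal4 DBD–ROR gamma fusion and a UAS-Photinus luciferase reporter were exposed to compound for 1 hr, then induced with copper sulfate (700 uM final) for 20 hr at ambient temperature before luminescence reading.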
# Gal4-VP16 FLuc: VP16 counterscreen qHTS for inhibitors of ROR gamma transcriptional activity; Drosophila S2 Gal4-VP16 UAS-luciferase, luminescence, 20 h; Potency, µM (titrated, usually from 53.6 µM), for inactives: at the top dose activity, negative = inhibition, most hits filed as inhibitors; 3.5% of 310,000 active;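 also: Gal4-VP16 expression switched on by copper sulfate through the metallothionein promoter; potency is read from the fitted curve at half-maximal effect; % is scaled to controls: 0 for no effect and ±100 for the full control effect; nearly all actives have a fitted effect of over 50% in size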
# MCF10A rereplic: A quantitative high throughput screen for small molecules that induce DNA re-replication in MCF 10a normal breast cells | MCF 10A DNA re-replication, Hoechst nuclear intensity, 48 h | Potency, µM (top dose mostly 46.1 µM), for the others: at the highest dose activity, positive = re-replication, most hits filed as activators | 2.9% of 350,000 active | AID 624296, 2012; also: potency is read from the fitted curve at half-maximal effect; % of control where 0% means no effect; nearly all actives have a fitted effect of over 50% in size
# SW480 rerep: A quantitative high throughput screen for small molecules that induce DNA re-replication in SW480 colon adenocarcinoma cells; SW480 DNA re-replication, Hoechst DNA content imaging, 48 h; Potency, µM (titrated, usually from 46.1 µM), for the others: top-dose re-replication activation, most hits filed as activators; 1.8% of 340,000 active; AID 624297, 2012; also: potency is read from the fitted curve at half-maximal effect; % of control where 0% means no effect; nearly all actives have a fitted effect of over 55% in size
#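 SW480 cells exposed to compounds for 48 hr at 37 C, 5% CO2, then Hoechst-stained 40 min. Nuclear DNA content imaged by fluorescence scanning (405 nm excitation, 500-530 nm emission); re-replication scored as increased high-intensity nuclei.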
# Giardia kill: Small Molecules that selectively kill Giardia lamblia: qHTS; 0.15% of 340,000 active; Giardia lamblia trophozoite viability; activity change, % at 7.66 µM, hits read low; in the data active = activity change below about -80%; inconclusive = between about -30% and that limit;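 also: parasites exposed to compound for two days anaerobically before the ATP read; % is scaled to controls: 0 for no effect and ±100 for the full control effect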
#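 Each well holds 100 Giardia trophozoites and compound. After two days (48 hrs) at 37 deg C in anaerobic conditions, ATP is quantified by luminescence.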
# * hit, by the source's call; u = inconclusive; x = no result shown; [ ] = remark or other dose. Unless noted, calls follow the shape of the dose curve; as a rule, active = well fitted curve in the direction sought with a large enough effect; inconclusive = small, poorly fitted or top-dose-only effect, or another doubt; inactive = no such curve, though single readings can be large; an effect the other way counts as inactive or inconclusive.
SMILES,Chronic BCR inh,RORg inh,Gal4-VP16 FLuc,MCF10A rereplic,SW480 rerep,Giardia kill
CCOc1ccc(OCC)c(NC(=O)CN2CCN(c3cccc(C)c3)C(C)C2)c1 (stereo not drawn),4%,24%,-18%,15µM*,u,-2
c1csc(-c2ccc(N3CCOCC3)nn2)c1,u,u,11µM*,1%,-6%,u
O=C(NC(=S)NNC(=O)[C@H]1C[C@@H]1c1ccccc1)c1ccc(F)cc1,4%,10µM*,u,u,-2%,-1
COCC(=O)OC/C(O)=C(\C#N)c1nc2ccccc2[nH]1,u,u,2.8µM*,u,u,-4
O=C(NCCCc1nc2ccccc2n1CCCCOc1ccccc1)C1CCCCC1,x,x,x,x,x,-4
NC(=S)N=Nc1c(O)[nH]c2c(Cl)cc(Cl)cc12,x,x,x,u,u,-15
CC1=CC(C2CC(=O)N(c3ccccc3C)C2=O)CC2C(=O)N(c3ccccc3C)C(=O)C12 (stereo not drawn),0%,68%,-2%,-1%,-8%,-28
O=C(Nc1ccccc1)C1=C[C@H](c2ccc3c(c2)OCO3)C[C@H](OCc2ccc(CO)cc2)O1,u,10%,-3%,-36%,u,-24
N=C1S/C(=C\c2ccc(O)cc2)C(=O)N1c1ccc(F)cc1,-3%,2.5µM*,2.8µM*,-1%,15%,-17
Cc1ccc(N2C(=O)C3C4C=CC(CNC(=S)N5CCN(c6ccccn6)CC5)(O4)C3C2=O)cc1 (stereo not drawn),16%,u,-27%,u,14%,19
O=C(/C=C/c1ccc(Cl)cc1Cl)NC(=S)Nc1ccc(CN2CCOCC2)cc1,u,3.5µM*,4.5µM*,u,10%,-1
Cc1sc2ncn(/N=C/c3ccco3)c(=O)c2c1C,8%,18%,8%,5%,-3%,-1
COc1cc2[nH]c(=O)n(Cc3ccccc3Cl)c(=O)c2cc1OC,-18%,1%,0%,5%,-11%,0
CCOC(=O)c1ccccc1OC(=O)CS(=O)c1ccccc1[N+](=O)[O-] (stereo not drawn),-1%,-20%,-8%,-16%,14%,-4
CSCC(C)N1CCC(Oc2cccc(C(=O)NCc3ccccn3)c2)CC1 (stereo not drawn),-1%,-23%,-2%,0%,-1%,7
COc1cc(-c2nc3c4ccccc4nc(=S)n3[nH]2)cc(OC)c1OC,u,1.4µM*,1.4µM*,11%,0%,21
O=c1c2ccccc2[nH]c(=S)n1CCc1ccccc1,u,1.6µM*,3.2µM*,9%,-1%,6
NC(=O)CC(NC(=O)c1ccccc1)c1ccc(N2CCC(N3CCCC3)CC2)c([N+](=O)[O-])c1 (stereo not drawn),-12%,-6%,1%,8%,-5%,15
CC1CCCCC1NC(=O)C1CCN(S(=O)(=O)c2cccc3nonc23)CC1 (stereo not drawn),0%,20%,1%,11%,0%,4
Cc1c(C(=O)N2CCCC2)c(S(=O)(=O)NCCc2ccccc2)c(C)n1C,10%,20%,-3%,2%,-10%,-10
COc1ccc(/C=C2\N=C(SC)NC2=O)cc1,x,13µM*,u,7%,-6%,8
Nc1nonc1N/N=C/c1c(O)ccc2ccccc12,8%,11µM*,-3%,-10%,2%,-2
COC(=O)Nc1cc(C(=O)c2ccc(Cl)cc2Cl)c[nH]1,0%,-3%,-2%,-1%,-12%,5
COc1ccc(Cl)cc1NC(=O)C/C(C)=N/NC(=O)COc1ccc(C)cc1,-15%,11µM*,-2%,2%,-74%,6
Cc1ccc(-c2cc(-c3ccccc3)nc(N(C)N)n2)cc1,3%,13µM*,u,23%,0%,-28
SMILES,Chronic BCR inh,RORg inh,Gal4-VP16 FLuc,MCF10A rereplic,SW480 rerep,Giardia kill
CC1=NN(c2nc3ccccc3s2)C(O)(C(F)(F)F)C1 (stereo not drawn),u,u,2%,2%,-8%,6
C=CC[C@](C)(O)c1ccccc1,x,-2%,3%,x,x,x
O=C(CCC1CCCN(Cc2ccncc2)C1)NCc1ccc(F)c(F)c1 (stereo not drawn),-1%,-1%,2%,19%,-2%,-1
Cc1ccc(C(=O)NC(=S)Nc2ccc(S(=O)(=O)N3CCN(C)CC3)cc2)cc1,8%,11µM*,-7%,10%,3%,-6
O=C(COc1ccc2ccccc2c1Br)NC(=S)Nc1cccc(CO)c1,u,7.9µM*,10µM*,u,2.9µM*,-13
c1ccc(-c2noc(-c3ccncc3)n2)nc1,-4%,u,u,-18%,2%,-6
NC(=S)N=Nc1c(O)[nH]c2cc(F)c(F)cc12,-7%,3.2µM*,5µM*,-4%,x,-16
Cc1cc(C)nc(/N=C2/NC(=O)CS2)n1,0%,4%,-1%,21%,-1%,0
Cc1ccc(S(=O)(=O)c2nnn3c2nc(N2CCC(C(N)=O)CC2)c2ccccc23)cc1,0%,0%,0%,0%,-23%,-1
COC(=O)Cn1c(=O)c2c(n(Cc3ccccc3)c1=O)N/C(=C/c1ccc(OC)cc1)C2=O,-3%,-1%,0%,18µM*,21µM*,18
Cc1ccc(/C=N/N=C/c2ccc(C)s2)s1,u,7.9µM*,-24%,-3%,-2%,6
O=C(CCSCc1cccc(Cl)c1)N1CCN(c2ccc(Cl)cc2)CC1,0%,x,x,x,x,x
CCSc1nc(N)nc2c1ncn2C1OC(CO)C(O)C1O (stereo not drawn),x,x,x,-4%,-10%,-2
C/C(=N\NC(=O)c1cccc([N+](=O)[O-])c1)c1cccc(NC(=O)C2CC2)c1,-13%,-36%,-8%,-11%,9%,-4
Clc1ccc(-c2cn3ccccc3n2)cc1,u,u,-29%,-3%,4%,1
COCCCn1[nH]c2c3c(ccc2c1=O)C(=O)c1ccccc1C3=O,u,16µM*,u,u,u,-93*
COc1ccc(S(=O)(=O)N2CCc3ccccc32)cc1C(=O)Nc1ccc(C(N)=O)cc1,u,x,x,23µM*,6%,6
Cc1ccc(NC2=CC(=O)C(=O)c3ccccc32)cc1,u,u,u,u,5.8µM*,-3
